IDE exosite FP: insulin-degrading enzyme (human) exo-site inhibition; P14735; purified IDE, FL-6b probe fluorescence polarization; hits give low values; z-score at 20 µM; 6.3% of 17,000 active;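 active means z-score of -3 or lower, meaning strong loss of probe binding signal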;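 further: His-tagged human IDE residues 42-1019 made in E. coli with 30 nM FL-6b probe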
Numbers without * were called inactive; ! = not active in a repeat. The entries come from a sample that favours hits as a whole.

For Cc1ccccc1-c1ccc([C@H]2[C@H](CO)N3C(=O)CN(C(=O)Nc4cccc(F)c4)C[C@@H]23)cc1 the results were IDE exosite FP -3*.
C/C=C/c1ccc([C@@H]2[C@@H](CO)N3C(=O)CN(Cc4ccc(F)cc4)C[C@@H]23)cc1 was read as IDE exosite FP -0.61.
Screening C[C@H]1CN([C@@H](C)CO)C(=O)c2ccccc2-c2ccccc2CO[C@@H]1CN(C)S(=O)(=O)c1cn(C)cn1 returned IDE exosite FP -0.45.
Cc1ccccc1-c1ccc([C@H]2[C@@H](CO)N3CCCCN(C(=O)Nc4cccc(F)c4)C[C@@H]23)cc1 was read as IDE exosite FP -4.4*.
Screening COCC(=O)N1CCCCN2[C@H](CO)[C@H](c3ccc(-c4ccccc4)cc3)[C@H]2C1 returned IDE exosite FP -0.28.
Screening O=C(C[C@H]1C=C[C@H](NC(=O)CCN2CCCCC2)[C@H](CO)O1)Nc1nccs1 returned IDE exosite FP -1.3.
`COc1ccc2c3c([nH]c2c1)[C@H](CO)N(C(C)=O)CC31CCN(C(C)=O)CC1` gave IDE exosite FP -0.41.
`N#Cc1ccc(-c2ccc([C@H]3[C@@H](CO)N4C(=O)CN(C(=O)Cc5ccccc5)C[C@@H]34)cc2)cc1` gave IDE exosite FP 2.2.
O=C(c1ccc(F)cc1)N1CCCCN2[C@H](CO)[C@@H](c3ccc(/C=C/c4ccccc4)cc3)[C@@H]2C1 was read as IDE exosite FP 0.98.
For CCCN1C[C@@H](C)[C@H](OC)CN(C)C(=O)c2cc(NC(=O)C3CCC3)ccc2OC[C@@H]1C the results were IDE exosite FP -0.58.
Screening CC[C@@H]1C/C=C\C[C@@H](c2ccccc2)NC(=O)CCC(=O)N1 returned IDE exosite FP -0.53.
Screening Cc1ccccc1-c1ccc([C@@H]2[C@@H](CO)N3CCCCN(S(=O)(=O)c4ccc(F)cc4)C[C@@H]23)cc1 returned IDE exosite FP -18*.
`COc1ccccc1-c1ccc(C2[C@@H]3CN(C(=O)c4cccnc4)C[C@H]2N3)cc1` (stereo partly specified) gave IDE exosite FP -14*!.
For N#C[C@H]1[C@H](c2ccccc2)[C@@H](CO)N1C(=O)c1cc(Cl)cc(Cl)c1 the results were IDE exosite FP 0.0046.
For CCCC#Cc1ccc([C@@H]2[C@H]3CN(C(=O)c4cccc(F)c4)CC(=O)N3[C@H]2CO)cc1 the results were IDE exosite FP 2.
For N#Cc1cccc(-c2ccc(C3[C@@H]4CN(C(=O)Nc5ccccc5)C[C@H]3N4)cc2)c1 (stereo partly specified) the results were IDE exosite FP 3.5.
C/C=C/c1ccc([C@H]2[C@H](C#N)N(c3nc(-c4ccccc4)cs3)[C@H]2CO)cc1 was read as IDE exosite FP 3.7.
O=C(NC1CCCC1)N1CC(=O)N2[C@H](CO)[C@@H](c3ccc(/C=C/c4ccccc4)cc3)[C@H]2C1 was read as IDE exosite FP -9.5*.
For Cc1cccc(-c2ccc([C@H]3[C@H](CO)N4C(=O)CN(C(=O)c5cccnc5)C[C@@H]34)cc2)c1 the results were IDE exosite FP -9.6*.
For Cc1ccc(-c2ccc([C@H]3[C@H](CO)N4C(=O)CN(C(=O)Nc5cccc(F)c5)C[C@@H]34)cc2)cc1 the results were IDE exosite FP 2.4.
`COc1ccc(-c2ccc([C@H]3[C@H](CO)N4C(=O)CN(C(=O)c5ccccn5)C[C@@H]34)cc2)cc1` gave IDE exosite FP -0.092.
Screening COc1ccccc1-c1ccccc1[C@@H]1[C@@H](C#N)N(C(=O)C2CC2)[C@@H]1CO returned IDE exosite FP 1.5.
For COc1cccc(-c2ccc(C3[C@H]4CNC[C@@H]3N4C(=O)Nc3ccc(C(F)(F)F)cc3)cc2)c1 (stereo partly specified) the results were IDE exosite FP 2.1.
For CN(C)C(=O)c1ccc(-c2ccc(C3[C@@H]4CN(Cc5cccnc5)C[C@H]3N4)cc2)cc1 (stereo partly specified) the results were IDE exosite FP 1.2.
Screening Cc1noc(C)c1S(=O)(=O)N(C)C[C@@H]1OCc2cn(nn2)CCCC(=O)N([C@H](C)CO)C[C@@H]1C returned IDE exosite FP 0.49.
`C/C=C/c1ccc([C@@H]2[C@H](CO)N3CCCCN(C(=O)CN(C)C)C[C@@H]23)cc1` gave IDE exosite FP 3.9.
Screening N#C[C@H]1[C@H](c2ccc(C#Cc3ccccc3F)cc2)[C@@H](CO)N1C(=O)c1cccnc1 returned IDE exosite FP -5.5*.
`CC(C)(C)[S@@](=O)N1Cc2cc(C(=O)NCc3ccccc3F)nc(-c3cccc(-c4cncnc4)c3)c2[C@H]1CCO` gave IDE exosite FP -5.5*.
`CO[C@H]1CN(C)C(=O)c2cc(NC(=O)c3cnccn3)ccc2OC[C@@H](C)NC[C@H]1C` gave IDE exosite FP 0.84.
`O=C(Nc1cccc(F)c1)N1CCCCN2[C@H](CO)[C@H](c3ccc(C#Cc4ccccc4)cc3)[C@H]2C1` gave IDE exosite FP -1.
Screening O=C(Nc1cccc(F)c1)N1C[C@@H]2[C@H](c3ccccc31)[C@@H](CO)N2C(=O)Cc1ccccn1 returned IDE exosite FP 0.35.
`N#Cc1cccc(-c2ccc([C@H]3[C@H](CO)N4CCCCN(C(=O)Nc5ccc(F)cc5)C[C@@H]34)cc2)c1` gave IDE exosite FP 1.6.
Screening CC(C)C#Cc1ccc([C@@H]2[C@@H](CO)N3C(=O)CN(C(=O)NC4CCCC4)C[C@H]23)cc1 returned IDE exosite FP -1.
For CC(C)CC#Cc1ccc([C@@H]2[C@@H](CO)N3C(=O)CN(C(=O)Nc4cc(F)ccc4F)C[C@@H]23)cc1 the results were IDE exosite FP -0.65.
COc1cccc(-c2ccc3c(c2)[C@@H]2[C@@H](CCN2C(=O)c2ccccn2)[C@@H](CO)N3)c1 was read as IDE exosite FP 2.7.
CN1C(=O)c2cc(NC(=O)C3CCOCC3)ccc2OC[C@H]2O[C@H](CC(=O)NCC3CCCCC3)CC[C@@H]21 was read as IDE exosite FP 0.71.
`Cc1cccc(-c2ccc([C@H]3[C@H]4CN(C(=O)c5ccncc5)CCCCN4[C@H]3CO)cc2)c1` gave IDE exosite FP -3*.
For OC[C@@H]1[C@@H](c2ccc(/C=C/c3ccccc3)cc2)[C@@H]2CN(Cc3cccnc3)CCCCN12 the results were IDE exosite FP -0.94.
Screening CN(C)CC#Cc1ccc([C@@H]2[C@H]3CN(C(=O)CN(C)C)CCCCN3[C@H]2CO)cc1 returned IDE exosite FP 1.7.
For CN(C)CC(=O)N1CCCCN2[C@H](CO)[C@H](c3ccc(/C=C/c4ccccc4)cc3)[C@H]2C1 the results were IDE exosite FP -11*.
For OC[C@@H]1[C@@H](c2ccc(-c3cccnc3)cc2)[C@@H]2CN(Cc3ccccn3)CCCCN12 the results were IDE exosite FP -2.9.
CCCC#Cc1ccc([C@@H]2[C@@H](CO)N3C(=O)CN(C(=O)c4cccnc4)C[C@H]23)cc1 was read as IDE exosite FP -0.38.
Screening O=S(=O)(c1ccccc1F)N1CCCCN2[C@H](C1)[C@@H](c1ccc(-c3cncnc3)cc1)[C@@H]2CO returned IDE exosite FP 3.8.
Screening COc1ccccc1NC(=O)N1CCCCN2[C@H](CO)[C@H](c3ccc(C#Cc4ccccc4)cc3)[C@H]2C1 returned IDE exosite FP -0.26.
CN(C)C(=O)c1cccc(-c2ccc([C@@H]3[C@H]4CN(C(=O)Cc5ccccc5)CC(=O)N4[C@H]3CO)cc2)c1 was read as IDE exosite FP 0.16.
`O=C(Cc1cccnc1)N1CC(=O)N2[C@H](CO)[C@H](c3ccc(-c4cccc(F)c4)cc3)[C@@H]2C1` gave IDE exosite FP -0.91.
